This is an account of results in the supplement of paper PMC6522484.

SMILES strings stand for the structures. ± gives the standard deviation of the averaged measurements.

The subject of assay [1] is DLD1. Kind of assay: cell viability (CellTiter-Glo) relative to plate median (fraction of plate median); higher = more viable cells. As to conditions: 5 µM; treatment time 24 h; reporter: 7TFP. The gist of the method: (§1)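 Luminescence, normalised well by well to the plate median, is tabulated as a mean of independent replicates. There were two replicates, run on colorectal cancer lines stably transduced with lentiviral TCF/Wnt firefly luciferase reporters and dosed with library compounds at a final 5 µM for 24 h. Readouts were firefly luciferase or CellTiterGlo on parallel plates.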
(Cellular ATP, detected with luciferase, serves as a proxy for viable cell number.)

Assay [2] concerns HCT116. Described as above. As to conditions: 5 µM; treatment time 24 h; reporter: TCF4/Wnt. The gist of the method: as §1
The subject of assay [3] is SW480. Described as above. To be noted: 5 µM; treatment time 24 h; reporter: 7TFP. In a few lines: as §1
Assay [4] deals with DLD1. In words: TCF/Wnt firefly luciferase reporter signal relative to plate median (fraction of plate median); higher = higher Wnt reporter signal. As to conditions: 5 µM; treatment time 24 h; reporter: 7TFP. In a few lines:
as §1

The test system of assay [5] is SW480. Described as above. To be noted: 5 µM; treatment time 24 h; reporter: 7TFP. In a few lines:
as §1

With `NCCCC(O)(P(=O)(O)O)P(=O)(O)O`, the cell viability in assay [1] was determined as 0.98 ± 0.028; in assay [2], 0.974 ± 0.12; in assay [3], 0.963 ± 0.0042. The entries for the “TCF/Wnt firefly luciferase reporter signal” value in assay [4] and in assay [5] were 0.974 ± 0.12 and 1.02 ± 0.03, respectively.
For the molecule `CCc1nc(N)nc(N)c1-c1ccc(Cl)cc1`, the cell viability amounted to 0.972 ± 0.082 in assay [1], 0.999 ± 0.03 in assay [2] and 1.02 ± 0.021 in assay [3]. Besides, the “TCF/Wnt firefly luciferase reporter signal” value in assay [4] amounted to 1.1 ± 0.23; in assay [5] it was 1.1 ± 0.042.
The like results for `C=CCSCC=C` were, in that order, 0.9785 ± 0.0078, 0.967 ± 0.047, 0.98 ± 0.029, 0.959 ± 0.015 and 0.95 ± 0.05.
The like results for `OCCN1C[C@H](O)[C@@H](O)[C@H](O)[C@H]1CO` were, in that order, 0.86 ± 0.15, 0.957 ± 0.19, 0.97 ± 0.025, 0.954 ± 0.11 and 0.988 ± 0.06.
As for `CO[C@@]12[C@H](COC(N)=O)C3=C(C(=O)C(C)=C(N)C3=O)N1C[C@@H]1N[C@@H]12`, the values for the cell viability in assay [1], in assay [2] and in assay [3] were 1.12 ± 0.057, 1.01 and 1.25 ± 0.021, respectively. Besides, the “TCF/Wnt firefly luciferase reporter signal” value turned out to be 0.974 ± 0.094 in assay [4] and 0.843 ± 0.13 in assay [5].
On to `CC(C)[C@H](NC(=O)[C@@H]1CCCN1)C(=O)N1CCNC(=O)C1=O` [Prolyl-valyl-diketopiperazine], for which the cell viability stood at 1.04 ± 0.12 in assay [1], 1.14 ± 0.092 in assay [2] and 1.07 ± 0.05 in assay [3]. Moreover, the “TCF/Wnt firefly luciferase reporter signal” value worked out at 0.919 ± 0.013 in assay [4] and 0.962 ± 0.021 in assay [5].
On to `CC(C)=CCC[C@](C)(O)C1CC=C(C)CC1` (stereo not given in full), for which the values for the cell viability in assay [1], in assay [2] and in assay [3] were 1.04 ± 0.063, 0.973 ± 0.081 and 1.1 ± 0.085, respectively. The figures for the “TCF/Wnt firefly luciferase reporter signal” value in assay [4] and in assay [5] were 1.03 ± 0.014 and 0.996 ± 0.076, respectively.
The like results for `O=C1NC(Cc2ccc(O)cc2)C(=O)N2CCCC12` (stereo not given) [Cyclo(tyrosylprolyl)] were, in that order, 0.935 ± 0.0085, 0.928 ± 0.023, 0.9425 ± 0.0021, 0.768 ± 0.15 and 0.959 ± 0.028.
For `CC(C)Cn1c(=O)n(C)c(=O)c2nc[nH]c21` the same measures were 0.956 ± 0.048, 1.04 ± 0.05, 0.9585 ± 0.0092, 0.972 ± 0.054 and 0.987 ± 0.018.
For `C=C1CCC2C(CC2(C)C)C(=O)CCC1O` (stereo not given) the same measures were 0.969 ± 0.037, 0.962 ± 0.023, 0.97 ± 0.0014, 0.932 ± 0.025 and 0.9285 ± 0.0064.
Take `Cc1nc2ccccc2c(=O)[nH]1` [2-Methyl-3H-quinazoline-4-on]: the cell viability in assay [1] is 0.991 ± 0.011; in assay [2], 1.06 ± 0.064; in assay [3], 0.979 ± 0.044. In addition, the results for the “TCF/Wnt firefly luciferase reporter signal” value in assay [4] and in assay [5] were 1.01 ± 0.09 and 1.1 ± 0.021, respectively.
For `CN(Cc1cnc2nc(N)nc(N)c2n1)c1ccc(C(=O)N[C@@H](CCC(=O)O)C(=O)O)cc1` the same measures were 0.475 ± 0.1, 1.055 ± 0.0071, 1.1, 0.739 ± 0.3 and 1.07 ± 0.064.
For `C[C@H]1O[C@@H](O[C@H]2[C@@H](O)C[C@H](O[C@H]3[C@@H](O)C[C@H](O[C@H]4CC[C@@]5(C)[C@H](CC[C@@H]6[C@@H]5C[C@@H](O)[C@]5(C)[C@@H](C7=CC(=O)OC7)CC[C@]65O)C4)O[C@@H]3C)O[C@@H]2C)C[C@H](O)[C@@H]1O` the same measures were 0.838 ± 0.068, 0.282 ± 0.23, 0.855 ± 0.053, 0.151 ± 0.15 and 0.221 ± 0.094.
For `O=c1[nH]c(=O)n([C@H]2C[C@H](O)[C@@H](CO)O2)cc1C(F)(F)F` the same measures were 1.07 ± 0.042, 1.03 ± 0.05, 1.03 ± 0.014, 0.818 ± 0.16 and 0.886 ± 0.013.
As for `C[C@H](N)[C@H](O)c1cccc(O)c1`, the cell viability in assay [1] was 0.955 ± 0.052; in assay [2], 0.997 ± 0.075; in assay [3] it was 1.06 ± 0.035. The “TCF/Wnt firefly luciferase reporter signal” value in assay [4] came out at 0.918 ± 0.074; in assay [5], 0.915 ± 0.0071.
